An excerpt weighted towards active compounds, which were near 1.2% of everything screened.
DSG3 Ab inh – human desmoglein-3 autoantibody binding inhibition; DSG3-coupled beads, scFv-anti-DSG3-GFP binding, flow cytometry; active compounds read low; binding (percent of control), % at 10 µM; actives 0.48% (n = 310,000); AID 588358;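 active = binding more than 3 SD below its plate's average and above zero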;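 also: hits lower antibody fragment binding to DSG3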
Target sequence (P32926 whole entry, looked up, the tested form may be a part): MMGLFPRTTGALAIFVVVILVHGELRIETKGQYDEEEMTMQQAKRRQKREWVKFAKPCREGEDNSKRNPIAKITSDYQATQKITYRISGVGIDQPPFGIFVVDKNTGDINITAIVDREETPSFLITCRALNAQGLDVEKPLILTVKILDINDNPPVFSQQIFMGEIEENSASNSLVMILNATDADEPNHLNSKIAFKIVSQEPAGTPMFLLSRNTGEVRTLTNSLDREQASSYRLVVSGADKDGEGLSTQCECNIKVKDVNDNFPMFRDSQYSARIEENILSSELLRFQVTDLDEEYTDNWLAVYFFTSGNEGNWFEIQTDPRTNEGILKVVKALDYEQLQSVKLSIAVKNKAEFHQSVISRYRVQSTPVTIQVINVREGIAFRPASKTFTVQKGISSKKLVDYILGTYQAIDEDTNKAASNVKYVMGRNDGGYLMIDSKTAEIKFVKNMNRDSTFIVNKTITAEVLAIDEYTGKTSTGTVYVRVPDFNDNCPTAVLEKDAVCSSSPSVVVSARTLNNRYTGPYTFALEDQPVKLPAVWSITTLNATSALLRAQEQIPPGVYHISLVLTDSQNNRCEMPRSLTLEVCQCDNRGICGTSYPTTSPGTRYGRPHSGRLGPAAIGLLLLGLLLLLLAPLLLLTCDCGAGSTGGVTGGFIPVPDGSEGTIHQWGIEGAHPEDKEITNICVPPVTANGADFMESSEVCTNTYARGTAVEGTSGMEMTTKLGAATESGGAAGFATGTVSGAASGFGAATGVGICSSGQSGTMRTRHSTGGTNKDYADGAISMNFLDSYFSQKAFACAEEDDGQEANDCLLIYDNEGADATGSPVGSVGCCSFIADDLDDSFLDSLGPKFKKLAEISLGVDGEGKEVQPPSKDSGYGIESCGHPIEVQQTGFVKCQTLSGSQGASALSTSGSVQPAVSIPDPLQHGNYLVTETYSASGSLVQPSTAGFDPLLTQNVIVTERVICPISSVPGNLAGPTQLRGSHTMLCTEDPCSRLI
AGP1-GFP MLPCN – alters AGP1-GFP fluorescence in TOR pathway yeast screen. S. cerevisiae AGP1-GFP multiplex flow cytometry, 3 h; GFP as percent of DMSO wells. GFP response vs DMSO, % at 10 µM. actives 0.02% (n = 320,000);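 active = GFP response relative to DMSO above a set limit, near screen average plus 3 SD, cut at about 150% in these data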;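 also: median GFP channel fluorescence of the gated AGP1 strain per well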
MEP2-GFP yeast – yeast TOR pathway MEP2-GFP modulation; S. cerevisiae MEP2-GFP strain, flow cytometry GFP, 3 h; 100% = DMSO control level; GFP response vs DMSO, % at 10 µM; actives 0.51% (n = 330,000); AID 2016;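 active = GFP response versus DMSO above a set limit, roughly screen mean plus 3 SD, cut at about 180% in these data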;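 also: median GFP fluorescence of the barcode-gated MEP2-GFP cells per well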
LAP4-GFP MLPCN – yeast TOR pathway LAP4-GFP modulation; S. cerevisiae LAP4-GFP multiplex, flow cytometry GFP, 3 h; median GFP as percent of DMSO wells; actives 0.34% (n = 320,000); GFP response vs DMSO, % at 10 µM;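 active = GFP response vs DMSO above a set limit, about the screen mean plus 3 SD, cut at about 150% in these data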
CIT2-GFP yeast – yeast TOR pathway CIT2-GFP modulation | GFP response vs DMSO, % at 10 µM | S. cerevisiae CIT2-GFP strain, flow cytometry, 3 h; 100 means same as DMSO wells | actives 0.065% (n = 320,000);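 active = GFP response relative to DMSO above a set limit, near the screen mean plus 3 SD, cut at about 150% in these data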;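 also: ratio of well median GFP fluorescence to mean of DMSO wells on the plate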
RPL19A-GFP yeast – yeast TOR pathway RPL19A-GFP modulation | S. cerevisiae RPL19A-GFP strain, flow cytometry, 3 h; active compounds read low | percent response vs DMSO, % at 10 µM | actives 0.3% (n = 330,000) | AID 2025;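 active = percent response vs DMSO below 50%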;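 also: median channel GFP fluorescence of the barcoded RPL19A-GFP strain; ratio of sample median GFP to plate DMSO average so 100% = DMSO; lower means less RPL19A-GFP as with rapamycin TOR inhibition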
LAP4 cherry2 – yeast LAP4-GFP modulation, second cherry pick. shares compounds with LAP4-GFP MLPCN. S. cerevisiae LAP4-GFP strain, flow cytometry GFP, 3 h. GFP response vs DMSO, % at 10 µM. actives 20% (n = 590);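 active = GFP signal as percent of the solvent control above about 150%, meaning raised reporter expression, limit read from the data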;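 also: ratio of well median GFP fluorescence to plate DMSO mean so 100% = DMSO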
MEP2-GFP pick2 – second confirmation of modulators of TOR reporter MEP2-GFP in yeast; actives 10% (n = 590); S. cerevisiae MEP2-GFP strain, flow cytometry GFP, 3 h; GFP response vs DMSO, % at 10 µM; AID 2622; shares compounds with LAP4-GFP MLPCN;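 active = GFP signal above 150% of the solvent control wells, that is a rise of more than half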;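 also: median channel GFP fluorescence of all gated yeast cells per well; ratio of median GFP to plate DMSO average so 100% = DMSO level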
RPL19A GFP CP2 – yeast RPL19A-GFP TOR reporter modulation, second cherry pick. shares compounds with LAP4-GFP MLPCN. S. cerevisiae RPL19A-GFP strain, flow cytometry GFP, 3 h; active compounds read low; 100% means same as DMSO wells. GFP response vs DMSO, % at 10 µM. actives 3% (n = 590). AID 2623;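 active = under 65% GFP response relative to DMSO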;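 also: median GFP channel fluorescence per well over the all cells gate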
CIT2-GFP pick2 – second confirmation of modulators of TOR reporter CIT2-GFP in yeast; shares compounds with LAP4-GFP MLPCN; S. cerevisiae CIT2-GFP strain, flow cytometry GFP, 3 h; DMSO control wells read 100%; GFP response vs DMSO, % at 10 µM; actives 8% (n = 590); AID 2624;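 active = GFP response vs DMSO above about 150%, limit read from the data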;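 also: median green fluorescence per well over all gated yeast cells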
AGP1-GFP pick2 – yeast AGP1-GFP TOR reporter modulation, second cherry pick | shares compounds with LAP4-GFP MLPCN | S. cerevisiae AGP1-GFP strain, flow cytometry GFP, 3 h | AID 2643 | percent response vs DMSO, % at 10 µM | 590 tested, under 10 active;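 active = over 150 percent of DMSO response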;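 also: median GFP channel fluorescence over all cells without mother daughter split; sample median GFP divided by mean DMSO control so 100% equals DMSO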
Yeast autofluor – counter-screen for compound autofluorescence in yeast s288c cells; fluorescence change (kMESF span) at 33 µM; shares compounds with LAP4-GFP MLPCN; 610 tested, under 10 active; S. cerevisiae s288c, 520 nm autofluorescence, flow cytometry, 3 h; active compounds read high; zero means same as solvent-only cells;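 active = fluorescence span over the dose series, or activity score, above about 33, limit read from the data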
Yeast autofl DR – TOR screen hit shows autofluorescence in yeast s288c; fluorescence change (span) at 33 µM; shares compounds with LAP4-GFP MLPCN; AID 488829; S. cerevisiae s288c parental, compound autofluorescence, flow cytometry, 3 h; 110 tested, under 10 active;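 active = fluorescence change span, or the activity score built from it, above 25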
TORC1 bypass – stops wildtype yeast growth while TORC1 bypass cells still grow; shares compounds with LAP4-GFP MLPCN; 120 tested, under 10 active; S. cerevisiae BY4741 spot growth rating, 48-72 h; active compounds read low; growth rating (0-3) at 30 µM;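 active = growth rating at most 1 for wild type yeast while the TORC1 bypass strain still grows fully, rated 3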
* = called active by the depositor.

COc1ccc(-n2c(/C=C/c3ccc(O)c(OC)c3)nc3ccccc3c2=O)cc1 was read as DSG3 Ab inh 104, AGP1-GFP MLPCN 98, MEP2-GFP yeast 110, LAP4-GFP MLPCN 103, CIT2-GFP yeast 96 and RPL19A-GFP yeast 103.
Screening COc1cc(/C=C/[N+](=O)[O-])ccc1O returned DSG3 Ab inh 100, AGP1-GFP MLPCN 80, MEP2-GFP yeast 86, LAP4-GFP MLPCN 245*, CIT2-GFP yeast 77, RPL19A-GFP yeast 88, LAP4 cherry2 191*, MEP2-GFP pick2 131, RPL19A GFP CP2 93, CIT2-GFP pick2 132, AGP1-GFP pick2 120 and Yeast autofluor 0.2.
Screening O=C1NC(=O)N(Cc2ccco2)C(=O)/C1=C/c1ccc(-c2cccc([N+](=O)[O-])c2)o1 returned DSG3 Ab inh 73, AGP1-GFP MLPCN 73, MEP2-GFP yeast 84, LAP4-GFP MLPCN 169*, CIT2-GFP yeast 77, RPL19A-GFP yeast 100 and Yeast autofluor 0.71.
O=C1NC(=S)NC(=O)C1=Cc1ccc2c(c1)CCN2CCCCl was read as DSG3 Ab inh 58*, AGP1-GFP MLPCN 81, MEP2-GFP yeast 88, LAP4-GFP MLPCN 245*, CIT2-GFP yeast 75, RPL19A-GFP yeast 95 and Yeast autofluor 1.8.
O=C1NC(=O)N(c2cccc(Cl)c2)C(=O)/C1=C\c1ccc(Sc2nc3ccccc3[nH]2)o1 was read as DSG3 Ab inh 94, AGP1-GFP MLPCN 100, MEP2-GFP yeast 98, LAP4-GFP MLPCN 83, CIT2-GFP yeast 106 and RPL19A-GFP yeast 98.
Screening CN(C)C(=O)Oc1ccnc2cc(Cl)ccc12 returned DSG3 Ab inh 96, AGP1-GFP MLPCN 105, MEP2-GFP yeast 97, LAP4-GFP MLPCN 101, CIT2-GFP yeast 94, RPL19A-GFP yeast 95, LAP4 cherry2 99, MEP2-GFP pick2 95, RPL19A GFP CP2 100, CIT2-GFP pick2 105, AGP1-GFP pick2 100 and Yeast autofluor 0.1.
For CN(C)C(=O)Oc1ccc(Cl)c2cccnc12 the results were DSG3 Ab inh 107, MEP2-GFP yeast 94, LAP4-GFP MLPCN 101, CIT2-GFP yeast 96 and RPL19A-GFP yeast 89.
`CCOC(=O)c1[nH]c2ccc(OC)cc2c1C(SCC(=O)O)c1ccc(C(F)(F)F)cc1` (stereo not drawn) gave DSG3 Ab inh 104, AGP1-GFP MLPCN 106, MEP2-GFP yeast 108, LAP4-GFP MLPCN 97, CIT2-GFP yeast 110 and RPL19A-GFP yeast 109.
`O=C1NC(=O)N(c2ccccc2)C(=O)/C1=C/c1ccc(Sc2ccccc2)o1` gave DSG3 Ab inh 97, AGP1-GFP MLPCN 73, MEP2-GFP yeast 88, LAP4-GFP MLPCN 170*, CIT2-GFP yeast 75, RPL19A-GFP yeast 78 and Yeast autofluor 0.91.
C[C@@H]1C[C@@H]([C@H](O)CC2CC(=O)NC(=O)C2)C(=O)[C@@H](C)C1 was read as DSG3 Ab inh 106, AGP1-GFP MLPCN 41, MEP2-GFP yeast 96, LAP4-GFP MLPCN 89, CIT2-GFP yeast 50, RPL19A-GFP yeast 49*, LAP4 cherry2 126, MEP2-GFP pick2 157*, RPL19A GFP CP2 75, CIT2-GFP pick2 93, AGP1-GFP pick2 73, Yeast autofluor 0.7, Yeast autofl DR 0.41 and TORC1 bypass 0.
CN1C(=O)C[N+]([O-])=C(c2ccccc2)c2cc(Cl)ccc21 was read as DSG3 Ab inh 99.
`Cc1cccc(-n2c(/C=C/c3ccccn3)nc3ccccc3c2=O)c1` gave DSG3 Ab inh 94, AGP1-GFP MLPCN 93, MEP2-GFP yeast 99, LAP4-GFP MLPCN 88, CIT2-GFP yeast 96 and RPL19A-GFP yeast 102.
Screening CCCCCn1c(=O)c(C(=O)Nc2nc3ccccc3[nH]2)c(O)c2ccccc21 returned DSG3 Ab inh 97, AGP1-GFP MLPCN 103, MEP2-GFP yeast 98, LAP4-GFP MLPCN 111, CIT2-GFP yeast 89, RPL19A-GFP yeast 98, LAP4 cherry2 98, MEP2-GFP pick2 97, RPL19A GFP CP2 100, CIT2-GFP pick2 104, AGP1-GFP pick2 97 and Yeast autofluor 0.1.
`C[C@]12CCC3C(CC[C@H]4C[C@@H](O)CC[C@]34C)C1CC[C@@]2(O)C(F)(F)F` (stereo partly drawn) gave AGP1-GFP MLPCN 95, MEP2-GFP yeast 90, LAP4-GFP MLPCN 94, CIT2-GFP yeast 95 and RPL19A-GFP yeast 97.
Screening O=C(O)c1cc[c]([Hg][Cl])cc1 returned DSG3 Ab inh 73, AGP1-GFP MLPCN 90, MEP2-GFP yeast 129, LAP4-GFP MLPCN 255*, CIT2-GFP yeast 115, RPL19A-GFP yeast 62, LAP4 cherry2 190*, MEP2-GFP pick2 193*, RPL19A GFP CP2 81, CIT2-GFP pick2 100, AGP1-GFP pick2 73 and Yeast autofluor 0.81.
For CCN(CC)CCC(=O)O[C@H]1CC[C@]2(C)C3CC[C@@]4(C)C(CC[C@]4(C)O)C3CC[C@H]2C1 (stereo partly drawn) the results were DSG3 Ab inh 122, AGP1-GFP MLPCN 112, MEP2-GFP yeast 92, LAP4-GFP MLPCN 177*, CIT2-GFP yeast 90, RPL19A-GFP yeast 81, LAP4 cherry2 100, MEP2-GFP pick2 103, RPL19A GFP CP2 101, CIT2-GFP pick2 100 and AGP1-GFP pick2 96.

Screens: PubChem BioAssay, NMMLSC
